In PubChem BioAssay AID1159580 (chemical genetic matrix, 2015):
“And” between values parts separate entries of the source, which are not always exact repeats. Equal values may be shown once. Hit rate of the full screen: of about 5,500 compounds, about 2,000 (36%) were called active. About 18% were inconclusive and are not listed. No stated cut-off is given here; in the data, active means normalized growth mostly below about 0.91 (no sharp cut-off); inconclusive means no clear call, values can overlap the other calls; inactive means mostly above about 0.92. The list shows a part of the results.

Experiment: chemical genetic growth profiling, strain panel (AID 1159580);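 further: tested at 20 µM; growth read once vehicle control cultures reached saturation at 30 °C; 1 = growth at the plate median or of vehicle wells; lower values mean less growth of the strain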
Settings: S. cerevisiae deletion strains, growth OD

Measured: normalized growth

COc1cc2c(cc1OC)[C@@]13CCN4CC5=CCOC6CC(=O)N2C1[C@H]6[C@H]5C[C@H]43 (stereo partly drawn)
inactive: locus YAL013W, strain DEP1, hits give low values 1.02 | locus YAL021C, strain ccr4, hits give low values 0.983 | locus YAL026C, strain drs2, hits give low values 0.998 | locus YAL030W, strain snc1, hits give low values 1 | locus YBL061C, strain skt5, hits give low values 0.994 | locus YBR009C, strain hhf1, hits give low values 0.994 | locus YBR021W, strain FUR4, hits give low values 0.985 | locus YBR023C, strain chs3, hits give low values 0.989 | locus YBR171W, strain sec66, hits give low values 0.99 | locus YBR229C, strain ROT2, hits give low values 1.01 | locus YBR231C, strain swc5, hits give low values 0.979 | locus YBR279W, strain paf1, hits give low values 0.993 | locus YCL011C, strain gbp2, hits give low values 0.988 | locus YCL016C, strain dcc1, hits give low values 0.986 | locus YCL029C, strain bik1, hits give low values 1.01 | locus YCL061C, strain MRC1, hits give low values 0.988 | locus YCL069W, strain vba3, hits give low values 0.995 | locus YCR088W, strain abp1, hits give low values 0.994 | locus YDL005C, strain med2, hits give low values 0.988 | locus YDL035C, strain GPR1, hits give low values 1.03 | locus YDL040C, strain nat1, hits give low values 0.983 | locus YDL074C, strain BRE1, hits give low values 1.03 | locus YDL101C, strain DUN1, hits give low values 1.02 | locus YDL185W, strain tfp1, hits give low values 1 | locus YDL192W, strain arf1, hits give low values 1.01 | locus YDR001C, strain nth1, hits give low values 0.997 | locus YDR069C, strain doa4, hits give low values 1 | locus YDR101C, strain arx1, hits give low values 0.997 | locus YDR137W, strain rgp1, hits give low values 1 | locus YDR150W, strain NUM1, hits give low values 1.02 | locus YDR159W, strain sac3, hits give low values 0.977 | locus YDR162C, strain NBP2, hits give low values 1.02 | locus YDR195W, strain ref2 0.927 | locus YDR297W, strain sur2, hits give low values 0.996 | locus YDR318W, strain mcm21, hits give low values 1.02 | locus YDR334W, strain swr1, hits give low values 0.986 | locus YDR335W, strain msn5, hits give low values 0.996 | locus YDR388W, hits give low values 0.994 | locus YDR392W, strain spt3, hits give low values 0.999 | locus YDR502C, strain sam2, hits give low values 1.03 | locus YEL003W, strain gim4, hits give low values 0.997 | locus YEL037C, strain rad23, hits give low values 0.989 | locus YEL061C, strain CIN8 (second series), hits give low values 0.986 | locus YEL061C, strain CIN8, hits give low values 1.01 | locus YER015W, strain faa2, hits give low values 0.989 | locus YER016W, strain bim1, hits give low values 0.989 | locus YER110C, hits give low values 0.997 | locus YER111C, strain swi4, hits give low values 0.971 | locus YER155C, strain BEM2 (second series), hits give low values 0.993 | locus YER155C, strain BEM2, hits give low values 1.01 | locus YER167W, strain BCK2, hits give low values 1 | locus YFR010W, strain ubp6, hits give low values 0.999 | locus YGL078C, strain dbp3, hits give low values 1.01 | locus YGL086W, strain mad1, hits give low values 1 | locus YGL167C, strain pmr1, hits give low values 0.988 | locus YGL173C, strain kem1, hits give low values 0.982 | locus YGL227W, strain vid30, hits give low values 0.984 | locus YGL240W, strain doc1, hits give low values 0.979 | locus YGL248W, strain PDE1, hits give low values 1.01 | locus YGL253W, strain hxk2, hits give low values 0.988 | locus YGR078C, strain PAC10, hits give low values 1.02 | locus YGR135W, strain pre9, hits give low values 1.01 | locus YGR229C, strain SMI1, hits give low values 1.04 | locus YGR252W, strain gcn5, hits give low values 0.994 | locus YHR013C, strain ard1, hits give low values 0.964 | locus YHR027C, strain rpn1, hits give low values 0.987 | locus YHR030C, strain SLT2, hits give low values 1.02 and 1.01 | locus YHR079C, strain IRE1 (second series), hits give low values 0.996 | locus YHR079C, strain IRE1, hits give low values 1.09 | locus YHR094C, strain hxt1, hits give low values 0.977 | locus YHR129C, strain ARP1, hits give low values 1.02 | locus YHR142W, strain chs7, hits give low values 0.99 | locus YHR200W, strain rpn10, hits give low values 0.99 | locus YIL066C, strain RNR3, hits give low values 1.02 | locus YIL073C, strain SPO22, hits give low values 1.02 | locus YIL125W, strain kgd1, hits give low values 1 | locus YIR030C, strain dcg1, hits give low values 0.996 | locus YJL092W, strain hpr5, hits give low values 0.984 | locus YJL095W, strain BCK1 (second series), hits give low values 0.984 | locus YJL095W, strain BCK1, hits give low values 1.02 and 0.999 | locus YJL115W, strain asf1, hits give low values 0.993 | locus YJL129C, strain trk1, hits give low values 0.99 | locus YJL134W, strain LCB3, hits give low values 1.01 | locus YJL154C, strain vps35, hits give low values 0.986 | locus YJL164C, strain tpk1, hits give low values 1.01 | locus YJL166W, strain qcr8, hits give low values 0.996 | locus YJL168C, strain set2, hits give low values 1 | locus YJL187C, strain SWE1 (second series), hits give low values 1.02 | locus YJL187C, strain SWE1, hits give low values 0.996 | locus YJR043C, strain POL32, hits give low values 1.04 | locus YJR066W, strain TOR1, hits give low values 0.973 | locus YJR075W, strain HOC1, hits give low values 1.02 | locus YKL009W, strain mrt4, hits give low values 1.04 | locus YKL068W, hits give low values 0.995 | locus YKL085W, strain MDH1 (second series), hits give low values 1 | locus YKL085W, strain MDH1, hits give low values 1 | locus YKL160W, strain elf1, hits give low values 0.98 | locus YKR001C, strain vps1, hits give low values 1.01 | locus YKR026C, strain gcn3, hits give low values 0.991 | locus YKR091W, strain srl3, hits give low values 0.994 | locus YLL001W, strain dnm1, hits give low values 0.989 | locus YLL026W, hits give low values 0.99 | locus YLL041C, strain sdh2, hits give low values 0.995 | locus YLR027C, strain aat2, hits give low values 0.996 | locus YLR039C, strain RIC1, hits give low values 1.04 | locus YLR058C, strain SHM2, hits give low values 1.02 | locus YLR102C, strain apc9, hits give low values 0.997 | locus YLR113W, strain HOG1, hits give low values 0.991 | locus YLR221C, strain rsa3, hits give low values 0.997 | locus YLR258W, strain gsy2, hits give low values 0.99 | locus YLR262C, strain YPT6 (second series), hits give low values 0.988 | locus YLR262C, strain YPT6, hits give low values 1.05 | locus YLR268W, strain sec22, hits give low values 1 | locus YLR320W, strain mms22, hits give low values 0.982 | locus YLR330W, strain CHS5, hits give low values 1.01 | locus YLR342W, strain FKS1 (second series), hits give low values 1.02 | locus YLR342W, strain FKS1, hits give low values 0.989 | locus YLR357W, strain rsc2, hits give low values 0.983 | locus YLR370C, strain arc18, hits give low values 0.991 | locus YLR371W, strain rom2, hits give low values 0.993 | locus YLR384C, strain iki3, hits give low values 0.995 | locus YLR418C, strain cdc73, hits give low values 1.01 | locus YML016C, strain PPZ1, hits give low values 1.01 | locus YML032C, strain rad52, hits give low values 1.01 | locus YML120C, strain ndi1, hits give low values 0.981 | locus YML124C, strain tub3, hits give low values 1 | locus YMR058W, strain fet3, hits give low values 0.986 | locus YMR078C, strain ctf18, hits give low values 1 | locus YMR125W, strain sto1, hits give low values 0.992 | locus YMR129W, hits give low values 0.997 | locus YMR205C, strain PFK2, hits give low values 0.973 | locus YMR223W, strain ubp8, hits give low values 1 | locus YMR231W, strain pep5, hits give low values 0.995 | locus YMR307W, strain GAS1, hits give low values 1.05 | locus YNL067W, strain RPL9B, hits give low values 1.01 | locus YNL071W, strain lat1, hits give low values 0.997 | locus YNL128W, strain TEP1, hits give low values 1.03 | locus YNL153C, strain GIM3, hits give low values 1.02 | locus YNL183C, strain NPR1, hits give low values 0.968 | locus YNL209W, strain ssb2, hits give low values 1 | locus YNL233W, strain BNI4, hits give low values 1.01 | locus YNL248C, strain rpa49, hits give low values 0.992 | locus YNL250W, strain rad50, hits give low values 1 | locus YNL271C, strain bni1, hits give low values 1.01 | locus YNL298W, strain CLA4, hits give low values 1.01 | locus YNL307C, strain MCK1, hits give low values 0.996 | locus YNL322C, strain KRE1 (second series), hits give low values 0.982 | locus YNL322C, strain KRE1, hits give low values 1.01 | locus YNR049C, strain mso1, hits give low values 0.989 | locus YNR052C, strain pop2, hits give low values 0.995 | locus YOL012C, strain htz1 1.21 | locus YOL147C, strain pex11, hits give low values 0.993 | locus YOR001W, strain rrp6, hits give low values 0.994 | locus YOR061W, strain CKA2, hits give low values 1.01 | locus YOR069W, strain VPS5, hits give low values 1.02 | locus YOR070C, strain gyp1, hits give low values 0.998 | locus YOR080W, strain dia2, hits give low values 0.986 | locus YOR083W, strain WHI5, hits give low values 0.993 | locus YOR106W, strain vam3, hits give low values 0.997 | locus YOR136W, strain idh2, hits give low values 0.991 | locus YOR144C, strain elg1, hits give low values 0.997 | locus YOR184W, strain ser1, hits give low values 1.02 | locus YOR231W, strain MKK1, hits give low values 1 | locus YOR265W, strain rbl2, hits give low values 0.991 | locus YOR270C, strain vph1, hits give low values 1 | locus YOR290C, strain snf2, hits give low values 0.99 | locus YOR316C, strain cot1, hits give low values 0.995 | locus YPL051W, strain arl3, hits give low values 0.997 | locus YPL055C, strain LGE1, hits give low values 1.03 | locus YPL078C, strain atp4, hits give low values 0.988 | locus YPL106C, strain sse1, hits give low values 0.971 | locus YPL240C, strain hsp82, hits give low values 0.988 | locus YPL256C, strain CLN2, hits give low values 0.979 | locus YPR119W, strain clb2, hits give low values 1 | locus YPR141C, strain kar3, hits give low values 0.998 | locus YPR163C, strain tif3, hits give low values 1.01 | locus YPR167C, strain met16, hits give low values 1.01 | strain wtn01, hits give low values 1
